Source: PubChem BioAssay (Tox21)
Results filed as inconclusive are left out. Active and inactive are the calls of the source. Unless noted, calls follow the shape of the full dose curve.

Tests used:
[1] = Nuclear factor erythroid 2-related factor 2/antioxidant responsive element (Nrf2/ARE) small molecule agonists: qHTS cell viability counter screen in human keratinocytes (AID 1919968; active = well fitted curve in the direction sought with a large enough effect in the repeat runs; an effect the other way counts as inactive or inconclusive; also: nearly all actives have a fitted effect of over 55% in size)
Outline: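 Stably transfected HaCaT (KeratinoSens), 1,500/well. Test agents in DMSO were applied for 23 h, 37 C/5% CO2. CellTiter-Fluor was incubated 1 h before the fluorescence read.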

[2] = target: Gonadotropin-releasing hormone receptor (Homo sapiens) (UniProt P30968); assay: Human gonadotropin-releasing hormone receptor (GnRHR) small molecule agonists, calcium flux assay in GnRHR-HEK293 cells (AID 1920063); also: nearly all actives have a fitted effect of over 35% in size
Sequence of Gonadotropin-releasing hormone receptor (Homo sapiens) (P30968 whole entry, looked up): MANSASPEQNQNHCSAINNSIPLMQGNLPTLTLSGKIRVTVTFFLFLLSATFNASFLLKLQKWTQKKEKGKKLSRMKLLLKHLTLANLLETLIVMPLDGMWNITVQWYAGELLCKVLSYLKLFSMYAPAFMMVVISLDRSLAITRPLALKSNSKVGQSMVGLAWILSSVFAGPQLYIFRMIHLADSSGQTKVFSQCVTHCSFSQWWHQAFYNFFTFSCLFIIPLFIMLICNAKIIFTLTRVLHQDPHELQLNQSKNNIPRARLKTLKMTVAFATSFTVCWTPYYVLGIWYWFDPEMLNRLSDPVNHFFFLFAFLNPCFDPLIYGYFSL
Outline: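 Stable human GnRHR HEK293 line. 18 h plating, then calcium dye for 1 h at 37 C. Agonist-mode compound addition from DMSO stocks; fluorescence monitored 3 min.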

[3] = target: KiSS-1 receptor (Homo sapiens) (UniProt Q969F8); assay: Human kisspeptin (KISS1R) small molecule agonists, calcium flux assay in KISS1R-HEK293 cells (AID 1920064; active = well fitted curve in the direction sought with a large enough effect in the repeat runs; an effect the other way counts as inactive or inconclusive)
Sequence of KiSS-1 receptor (Homo sapiens) (Q969F8 whole entry, looked up): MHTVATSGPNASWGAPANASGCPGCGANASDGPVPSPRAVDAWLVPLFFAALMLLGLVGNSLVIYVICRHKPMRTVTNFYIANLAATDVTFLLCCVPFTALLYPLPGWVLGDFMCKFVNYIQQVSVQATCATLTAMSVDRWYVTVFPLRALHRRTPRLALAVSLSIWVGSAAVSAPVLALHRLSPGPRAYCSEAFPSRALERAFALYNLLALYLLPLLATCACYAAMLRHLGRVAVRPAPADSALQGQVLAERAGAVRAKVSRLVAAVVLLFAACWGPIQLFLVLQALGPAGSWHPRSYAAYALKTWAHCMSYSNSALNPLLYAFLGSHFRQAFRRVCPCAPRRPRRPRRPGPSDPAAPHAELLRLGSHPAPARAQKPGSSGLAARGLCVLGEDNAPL
Outline: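 After overnight (18 h) culture at 37 C/5% CO2, human KISS1R-HEK293 cells received calcium dye for 1 h, then test compound; emission at 540 nm (excitation 480 nm) was tracked for 3 min.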

[4] = G protein-coupled receptor (GPCR) small molecule agonists, calcium flux assay: HEK293 wild type cell line counter screen (AID 1920065)
Outline: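 Following 18 h incubation at 37 C/5% CO2, plates got calcium dye for 1 h; compounds, ATP or DMSO were then pinned in and fluorescence followed kinetically (480/540 nm).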

[5] = p53 small molecule agonists, cell-based qHTS assay with rat liver microsomes (AID 1963578)
Outline: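 p53RE-bla cells were exposed to compounds together with rat liver microsomes (0.5 mg/mL final) and NADPH (0.5 mg/mL final) for 16 h at 37 C, then read by LiveBLAzer beta-lactamase fluorescence after 2 h at room temperature.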

[6] = p53 small molecule agonists, cell-based qHTS assay with human liver microsomes: qHTS cell viability counter screen (AID 1963579); also: nearly all actives have a fitted effect of over 45% in size
Outline: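 p53RE-bla cells (4,000/well) were pre-incubated 5 h at 37 C, then given compounds in DMSO plus human liver microsomes (0.5 mg/mL final) and NADPH (0.5 mg/mL final) for 16 h at 37 C. Viability was read by CellTiter-Glo luminescence.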

[7] = p53 small molecule agonists, cell-based qHTS assay: qHTS cell viability counter screen (AID 1963581); also: nearly all actives have a fitted effect of over 45% in size
Outline: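 qHTS counter screen: 16 h compound exposure at 37 C of p53RE-bla HCT-116 cells (4,000 per well, seeded 5 h prior), cell viability by ATP luminescence.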

[8] = p53 small molecule agonists, cell-based qHTS assay (AID 1963582; active = well fitted activation curve with a large enough effect in the signal ratio in the repeat runs, not every such curve was filed as active; the % refers to the signal ratio)
Outline: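 Measured: fluorescence from cleaved LiveBLAzer substrate. System: p53RE-bla cells, 16 h compound treatment at 37 C, 2 h substrate step at room temperature.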

[9] = target: 5-hydroxytryptamine receptor 2A (Homo sapiens) (UniProt P28223); assay: 5-hydroxytryptamine receptor 2A (HTR2A) small molecule antagonists, cell-based qHTS assay (AID 1963586); also: nearly all actives have a fitted effect of over 45% in size
Sequence of 5-hydroxytryptamine receptor 2A (Homo sapiens) (P28223 whole entry, looked up): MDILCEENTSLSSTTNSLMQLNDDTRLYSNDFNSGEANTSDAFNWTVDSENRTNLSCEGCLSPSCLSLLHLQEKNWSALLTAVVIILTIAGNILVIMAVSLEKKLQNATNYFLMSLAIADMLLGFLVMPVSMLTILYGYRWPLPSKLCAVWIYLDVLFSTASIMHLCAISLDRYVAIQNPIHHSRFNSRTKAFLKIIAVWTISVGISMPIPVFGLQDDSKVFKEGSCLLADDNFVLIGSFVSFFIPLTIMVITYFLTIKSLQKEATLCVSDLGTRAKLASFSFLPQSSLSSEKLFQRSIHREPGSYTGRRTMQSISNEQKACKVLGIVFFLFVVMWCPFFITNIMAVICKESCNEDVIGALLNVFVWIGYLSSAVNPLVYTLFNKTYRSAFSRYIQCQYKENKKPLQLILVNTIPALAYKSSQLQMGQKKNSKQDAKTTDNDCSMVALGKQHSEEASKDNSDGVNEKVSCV
Outline: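 CHO cells stably expressing human HTR2A were plated for 18 h at 37 C, then loaded with calcium dye for 1 h. Compounds were preincubated 5 min at room temperature before DOI (4 nM solution) was added. Kinetic fluorescence was read for 3 min.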

[10] = target: 5-hydroxytryptamine receptor 2A (Homo sapiens) (UniProt P28223); assay: 5-hydroxytryptamine receptor 2A (HTR2A) small molecule agonists, cell-based qHTS assay (AID 1963587); also: nearly all actives have a fitted effect of over 30% in size
Outline: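 Kinetic calcium-flux fluorescence (2 min, 1 sec intervals) after compound addition in agonist mode. HTR2A-CHO cells were cultured 18 h, then dye-loaded 1 h at 37 C.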

[11] = target: Muscarinic acetylcholine receptor M1 (Homo sapiens) (UniProt P11229); assay: Cholinergic receptor muscarinic 1 (CHRM1) small molecule antagonists, cell-based qHTS assay (AID 1963588); also: nearly all actives have a fitted effect of over 40% in size
Sequence of Muscarinic acetylcholine receptor M1 (Homo sapiens) (P11229 whole entry, looked up): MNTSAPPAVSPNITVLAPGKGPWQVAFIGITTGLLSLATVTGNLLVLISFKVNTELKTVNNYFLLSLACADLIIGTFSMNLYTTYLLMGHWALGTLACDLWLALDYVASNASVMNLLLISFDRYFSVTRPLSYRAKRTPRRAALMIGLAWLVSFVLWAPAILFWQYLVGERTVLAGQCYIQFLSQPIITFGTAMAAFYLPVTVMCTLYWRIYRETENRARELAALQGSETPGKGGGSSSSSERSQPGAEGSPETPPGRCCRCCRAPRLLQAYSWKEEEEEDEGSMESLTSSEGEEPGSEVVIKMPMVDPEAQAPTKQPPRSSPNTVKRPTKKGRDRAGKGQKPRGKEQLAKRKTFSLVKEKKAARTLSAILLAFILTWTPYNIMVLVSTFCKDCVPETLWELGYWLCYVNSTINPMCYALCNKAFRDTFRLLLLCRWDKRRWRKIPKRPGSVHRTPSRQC
Outline: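 Compounds were tested at 15 concentrations in three independent runs. Dye-loaded CHRM1-CHO cells were exposed 5 min at room temperature before stimulation by acetylcholine added at 50nM. Intracellular calcium was read kinetically on FDSS for 3 min.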

[12] = target: Muscarinic acetylcholine receptor M1 (Homo sapiens) (UniProt P11229); assay: Cholinergic receptor muscarinic 1 (CHRM1) small molecule agonists, cell-based qHTS assay (AID 1963589); also: nearly all actives have a fitted effect of over 35% in size
Outline: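 Kinetic fluorescence (1 s intervals) of calcium-sensitive dye in human M1 CHO cells after compound addition; cells pre-incubated 18 h at 37 C/5% CO2 and dye-loaded 1 h.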

[13] = cAMP Responsive Elements (CRE) small molecule agonists, cell-based qHTS assay (AID 1963590)
Outline: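 Test agents in DMSO were incubated 3 h at 37 C/5% CO2 with CRE-bla HEK 293T cells seeded 18 h earlier; LiveBLAzer B/G FRET substrate was added and read after 2 h at room temperature.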

[14] = target: Beta-2 adrenergic receptor (Homo sapiens) (UniProt P07550); assay: Adrenergic beta2 receptor (ADRB2) small molecule agonists, cell-based qHTS assay (AID 1963593);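 also: CHO cells stably overexpressing human ADRB2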
Sequence of Beta-2 adrenergic receptor (Homo sapiens) (P07550 whole entry, looked up): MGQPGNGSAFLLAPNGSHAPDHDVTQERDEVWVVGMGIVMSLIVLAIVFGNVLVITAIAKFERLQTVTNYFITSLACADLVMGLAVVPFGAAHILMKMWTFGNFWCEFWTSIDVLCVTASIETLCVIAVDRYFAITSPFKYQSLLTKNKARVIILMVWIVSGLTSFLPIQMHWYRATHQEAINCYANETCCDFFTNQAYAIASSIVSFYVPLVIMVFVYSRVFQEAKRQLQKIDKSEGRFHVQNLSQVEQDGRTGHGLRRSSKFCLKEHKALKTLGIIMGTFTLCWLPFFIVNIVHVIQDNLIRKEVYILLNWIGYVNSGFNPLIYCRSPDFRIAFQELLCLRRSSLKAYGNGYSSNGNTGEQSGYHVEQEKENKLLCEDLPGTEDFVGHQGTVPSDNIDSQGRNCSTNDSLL
Outline: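 CHO cells stably over-expressing ADRB2 were plated overnight at 37C, then dosed with compounds plus a stimulation mix containing 100uM IBMX and 25uM Ro-20-1724 for 0.5hr at room temperature. cAMP was measured by HTRF competition, 1hr.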

[15] = target: D(2) dopamine receptor (Homo sapiens) (UniProt P14416); assay: Dopamine D2 receptor (DRD2) small molecule agonists, cell-based qHTS assay (AID 1963594); also: nearly all actives have a fitted effect of over 35% in size
Sequence of D(2) dopamine receptor (Homo sapiens) (P14416 whole entry, looked up): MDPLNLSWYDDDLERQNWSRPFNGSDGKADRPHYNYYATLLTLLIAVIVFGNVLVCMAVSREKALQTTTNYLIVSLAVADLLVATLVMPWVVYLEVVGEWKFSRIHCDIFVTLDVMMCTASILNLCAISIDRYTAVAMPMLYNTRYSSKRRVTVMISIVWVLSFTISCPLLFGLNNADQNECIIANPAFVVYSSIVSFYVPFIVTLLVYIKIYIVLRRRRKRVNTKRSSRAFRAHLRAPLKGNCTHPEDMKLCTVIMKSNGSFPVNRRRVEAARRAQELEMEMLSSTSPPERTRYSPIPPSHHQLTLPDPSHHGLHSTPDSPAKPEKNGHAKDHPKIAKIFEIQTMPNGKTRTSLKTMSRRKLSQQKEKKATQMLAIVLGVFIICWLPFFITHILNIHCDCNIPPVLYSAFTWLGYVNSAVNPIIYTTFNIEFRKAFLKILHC
Outline: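 cAMP accumulation in DRD2-HEK293 cells measured by HTRF after 1 h detection; compounds added 10 min before NKH477 (200nM […]) forskolin-analogue stimulation, 30 min at room temperature, with Ro20-1724 present at 0.1 mM final.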

[16] = target: D(2) dopamine receptor (Homo sapiens) (UniProt P14416); assay: Dopamine D2 receptor (DRD2) small molecule antagonists, cell-based qHTS assay (AID 1963595; active = well fitted inhibition curve with a large enough effect in the signal ratio in the repeat runs, with a control signal flat; the % refers to the signal ratio)
Outline: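 Readout: HTRF cAMP, cAMP-d2 competing with cellular cAMP for anti-cAMP cryptate, read after 1 h. Cells: DRD2-HEK293. Conditions: 0.1 mM Ro20-1724, 12 nM quinpirole, 200 nM NKH477, 30 min RT.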

[17] = p53 small molecule agonists, cell-based qHTS assay with rat liver microsomes: qHTS cell viability counter screen (AID 1963580); also: nearly all actives have a fitted effect of over 45% in size
Outline: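 Rat liver microsome (0.5 mg/mL final) and NADPH (0.5 mg/mL final) co-incubation with compounds for 16 h at 37 C on HCT-116 p53RE-bla cells; cytotoxicity taken from intracellular ATP luminescence.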

[18] = cAMP Responsive Elements (CRE) small molecule antagonists, cell-based qHTS assay (AID 1963591; active = well fitted inhibition curve with a large enough effect in the signal ratio in the repeat runs, not every such curve was filed as active; the % refers to the signal ratio)
Outline: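 Reporter line CRE-bla HEK 293T in dialyzed-FBS DMEM; cells preincubated 18 h, treated 3 h with compound plus NKH477 (0.25 uM final); LiveBLAzer FRET, 2 h RT.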

[19] = target: Beta-2 adrenergic receptor (Homo sapiens) (UniProt P07550); assay: Adrenergic beta2 receptor (ADRB2) small molecule antagonists, cell-based qHTS assay (AID 1963592); also: series mostly up to about 92 µM; nearly all actives have a fitted effect of over 50% in size
Outline: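 Assay format: CHO-ADRB2 cells, 18-20hr seeding at 37C/5% CO2, then compound plus 1nM isoproterenol agonist mix for 0.5hr RT. Homogeneous time-resolved fluorescence cAMP detection after 1hr, expressed as 665/615 nm ratio.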

[20] = p53 small molecule agonists, cell-based qHTS assay with human liver microsomes (AID 1963577)
Outline: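 p53RE-bla reporter cells were pre-incubated 5 h at 37 C, then treated with compounds plus human liver microsomes (0.5 mg/mL final) and NADPH (0.5 mg/mL final) for 16 h at 37 C. Beta-lactamase activity was read by LiveBLAzer fluorescence after 2 h at room temperature.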
% is scaled to controls: 0 for no effect and ±100 for the full control effect.

CN1CCOCC1
inactive: Potency [1] | Potency [2] | Potency [3] | Potency [4] | Potency [5] | Potency [6] | Potency [7] | Potency [8] | Potency [9] | Potency [10] | Potency [11] | Potency [12] | Potency [13] | Potency [14] | Potency [15] | Potency [16]

CC1=CC[C@@H]2C[C@H]1C2(C)C
inactive: activity change, negative = cytotoxicity [1] -0.0198% [at 19 µM] | activity change [2] 0.0518% [at 11.8 µM, active compounds read high] | activation [3] -0.901% [at 15.8 µM] | activation [4] -1.47% [at 11.8 µM] | activity change, negative = cytotoxicity [6] -2.33% [at 13.5 µM] | activity change, negative = cytotoxicity [17] 4.85% [at 13.5 µM] | activity change, negative = cytotoxicity [7] -11.2% [at 13.5 µM] | activity, negative = inhibition [9] 6.44% [at 12.7 µM] | activation [10] -0.177% [at 15.9 µM] | activity, negative = inhibition [11] -2.89% [at 12.6 µM] | activation [13] 0.0762% [at 19 µM] | activity change, negative = inhibition [18] 3.33% [at 18.9 µM] | activity change, negative = inhibition [19] -16.3% [at 19 µM] | activation [15] -0.279% [at 19 µM] | activity change, negative = inhibition [16] -2.93% [at 18.9 µM]

C=CCCC=C
inactive: Potency [1] | Potency [2] | Potency [3] | Potency [4] | Potency [20] | Potency [5] | Potency [17] | Potency [7] | Potency [8] | Potency [11] | Potency [12] | Potency [13] | Potency [18] | Potency [19] | Potency [14] | Potency [15]

O=P(O)(OCc1ccccc1)OCc1ccccc1
inactive: Potency [1] | Potency [2] | Potency [3] | Potency [4] | Potency [20] | Potency [5] | Potency [6] | Potency [8] | Potency [9] | Potency [10] | Potency [11] | Potency [12] | Potency [13] | Potency [18] | Potency [19] | Potency [16]

OC1CCCC1
inactive: Potency [1] | Potency [2] | Potency [3] | Potency [4] | Potency [6] | Potency [17] | Potency [7] | Potency [9] | Potency [10] | Potency [11] | Potency [12] | Potency [13] | Potency [18] | Potency [14] | Potency [15] | Potency [16]

CC(=O)NCc1c(I)c(NC(C)=O)c(I)c(C(=O)O)c1I
inactive: Potency [1] | Potency [2] | Potency [3] | Potency [4] | Potency [20] | Potency [5] | Potency [17] | Potency [7] | Potency [8] | Potency [9] | Potency [10] | Potency [11] | Potency [13] | Potency [18] | Potency [19] | Potency [14] | Potency [15] | Potency [16]

CN(C)CCCNCCCN(C)C
inactive: Potency [1] | Potency [2] | Potency [3] | Potency [4] | Potency [20] | Potency [5] | Potency [17] | Potency [7] | Potency [8] | Potency [9] | Potency [10] | Potency [11] | Potency [13] | Potency [18] | Potency [19] | Potency [14] | Potency [15] | Potency [16]
